This excerpt belongs to a sample that is enriched for hits.
Pf Dd2 growth = Plasmodium falciparum Dd2 growth inhibition; P. falciparum Dd2 growth, SYBR Green, 72 h; hit rate 4.3% among 120,000; AID 1347417; Potency, µM (highest dose often 28.9 µM), without a hit: top-dose activity, negative = inhibition, most hits filed as inhibitors; active = well fitted inhibition curve with a large enough effect;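 note: plate controls were DMSO vehicle for no effect and reference drug for full effect; nearly all actives have a fitted effect of over 65% in size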
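Infected erythrocytes (Dd2, 0.3% parasitemia, 2.5% hematocrit final) are added to compound in RPMI-1640/Albumax II medium, grown 72 h at 37C in low oxygen, then lysed with saponin/Triton-X containing SYBR Green and read by fluorescence.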
An asterisk follows results filed as active; i = inactive; [ ] = dose if it differs, or a comment. Potency is the fitted concentration of half-maximal effect.

SMILES | Pf Dd2 growth
CCOC(=O)c1cnc2c(C)cccc2c1NCCc1ccc(OC)c(OC)c1 | i
Cc1ccc2c(c1)c(=O)c(C(=O)c1ccccc1)cn2Cc1ccccc1F | 13µM*
CCc1ccccc1NC(=O)Cn1cc(C(=O)c2ccncc2)c(=O)c2cc(C)ccc21 | i
Cc1ccccc1S(=O)(=O)N1CCC(CCC(=O)NC2CC2)CC1 | -10%
COc1ccccc1CNC(=O)c1cc2c(-c3ccc(Cl)cc3)nn(C)c2s1 | -20%
Cc1ccc(CSCC(=O)N2CCN(c3ccc(F)cc3)CC2)cc1 | 19%
CCc1noc([C@@H]2CC(F)(F)CN2C(=O)c2nccn2C)n1 | 28%
O=C(c1ccc(Cl)cc1)N1CCC(N2CCCCC2=O)CC1 | 2%
Cc1ccc(NC(=O)C(C)Sc2nc(=O)cc(N)n2-c2ccccc2)cc1 (stereo unspecified) | 21%
Cc1ccccc1OCc1nc(C2CN(C(=O)Cc3ccsc3)C2)no1 | i
COc1ccc(CNC(=O)CSc2ncc3c(n2)-c2ccc(Cl)cc2N(Cc2ccc(F)cc2)S3(=O)=O)cc1OC | 11µM*
COc1ccc(OCC(=O)N2CCC3(CC2)C(=O)NCCN3C)cc1 | -6%
Cc1cc(CN2CCC(CO)(CN3CCCC3)CC2)ccc1F | -28%
O=C1N(C2CCCCC2)C[C@H]2CN(Cc3ncc[nH]3)CCN12 | 15%[44.1 µM]
CN1C(=O)C2(SCC(=O)N2c2cccc(C(F)(F)F)c2)c2ccccc21 (stereo unspecified) | -4%
COc1ccc(S(=O)(=O)N2CCCC(Cc3noc(-c4cnccn4)n3)C2)cc1 (stereo unspecified) | i
COc1ccc(S(=O)(=O)N2CCc3nc4cc[nH]n4c(=O)c3C2)cc1Cl | 33%[5.79 µM]
Cc1cnc(CC2CCN(C(=O)CCc3c[nH]c4ccccc34)C2)n1CC1CC1 (stereo unspecified) | i
COc1ccccc1N1CCN(S(=O)(=O)c2cc(-c3cc(C)no3)ccc2C)CC1 | -4%
O=C(Cn1ncc2c3ccccc3n(Cc3ccccc3)c2c1=O)N1CCCCCC1 | 3%
Cc1cc(Cl)ccc1NC(=O)N1C[C@@H](F)C[C@H]1C(=O)N1CCc2ccccc2C1 | -16%
CCc1ccc(C(=O)c2cn(CC(=O)Nc3cc(OC)cc(OC)c3)c3ccc(CC)cc3c2=O)cc1 | 22%
CC(=O)N1CC2(CCN(C(=O)c3ccc(Cl)cc3)CC2)Cc2ccccc21 | 3%
Cc1cc(NC(=O)N2CC=C(c3c[nH]c4ccccc34)CC2)ccc1Br | -3%
Cc1nc(-c2ccc(OC3CCN(C(=O)NC(C)C)C3)cc2)no1 (stereo unspecified) | 29%[5.79 µM]
SMILES | Pf Dd2 growth
CCC(C)NC(=O)C1CCC(CNS(=O)(=O)c2cccc3nsnc23)CC1 (stereo unspecified) | 0.79µM*
COc1ccc(-c2nnc3ccc(N4CCCC4)nn23)nc1 | i
COc1ccc(C2=C(C(C)=O)Sc3nnc(-c4ccccc4)n3N2C(C)=O)cc1 | -13%
CC(C)c1nc2c(c(-c3ccc(O)cc3)n1)CN(C(=O)N(C)C)CC2 | i
O=C1NC[C@@H](CCC(=O)N2CCc3ccccc32)N2C[C@@H](NS(=O)(=O)c3ccc(F)cc3)C[C@@H]12 | i
COc1ccc(NC(=O)CN2C(=O)COc3ccc(C(=O)COc4ccccc4F)cc32)cc1 | i
CCCN(CCC)CCCNC(=O)C1CCN(S(=O)(=O)CC)CC1 | 61%
CCCCOc1ccc(C(=O)Nc2sc3c(c2C(=O)OCC)CCCCC3)cc1 | -17%
COc1ccc(-c2cc(-c3cccc(OC)c3OC)cn3cncc23)cc1 | 1µM*
COc1cccc(CN2CCCC3(C2)NC(=O)c2ccccc2O3)c1 (stereo unspecified) | 16µM*
C=CCN1CCN(C(=O)C2N(C(C)C)C(=O)C23CCCCC3)CC1 (stereo unspecified) | -21%
COc1ccc(-c2nnc3ccc(N4CCN(c5ccccn5)CC4)nn23)nc1 | 13µM*
Cn1nnnc1SCCCNCc1cc(Br)ccc1OCc1ccccc1 | 11µM*
CC(=O)N[C@H]1C[C@@H](Cc2cc(CC(C)C)on2)C1(C)C | -11%[44.1 µM]
CCOc1ccc(NC(=O)c2ccc(-c3ccccc3)s2)cc1 | 18%
O=C(c1ccc2c(c1)OCO2)N1CC(Oc2ccc(F)c(F)c2)C1 | 9%
CC(C)Cn1nc(C(=O)O)c2c1CCN(C(=O)CC(C)c1ccccc1)C2 (stereo unspecified) | -5%
Cn1cc(CCC(=O)N[C@@H]2CCOC[C@H]2Oc2ccc(C(=O)O)cc2)cn1 | 7%
CCc1ccc(NC(=O)Cn2c(=O)c(CNc3ccccc3)cc3cc(OC)c(OC)cc32)cc1 | i
COCC1CCCN(Cc2nc(C(c3ccccc3)c3ccccc3)no2)C1 (stereo unspecified) | 11µM*
COc1cc(C2c3c(-c4ccc(C)cc4)n[nH]c3C(=O)N2c2ccc(F)cc2)ccc1O (stereo unspecified) | i
